Screens: PubChem BioAssay, National Center for Advancing Translational Sciences (NCATS)
A selection: hits, their analogues and other compounds. The true share with any hit is near 3.6%.
PMP22 txn prim: PMP22 gene transcription modulation; 43,000 compounds, 2% hits; S16 Pmp22-F2sN Schwann cells, FLuc/NLuc coincidence luminescence, 24 h; Potency, µM (titrated, usually from 57.5 µM), inactives show top-dose activity change, negative = inhibition, most hits filed as inhibitors; active = clear falling dose curves in both reporters; inconclusive = both reporters move, but less clearly or upward; inactive = either reporter flat; the % is the NLuc reporter signal; note: potency is the fitted concentration of half-maximal effect; % is set by controls: 0 for no effect and ±100 for the full control effect
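Luminescent read-out of sequential FLuc and NLuc signals from a reporter embedded in the Pmp22 3' UTR of S16 Schwann cells, taken after 24 h compound exposure at 37C; compounds reducing both signals score as inhibitors of expression.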
SKOV3 invasion: inhibitors of ovarian cancer cell adhesion and invasion in omental model; 46,000 compounds, 0.1% hits; AID 1963576; SKOV3ip1-GFP adhesion/invasion on 3D omental model, fluorescence; Potency, µM (titrated, usually from 45.8 µM), for inactives: at the top dose activity change, negative = inhibition, actives largely listed as inhibitors;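 note: potency is the fitted concentration of half-maximal effect; plate controls were DMSO wells for no effect and tomatine positive control wells for full effect; nearly all actives have a fitted effect of over 65% in size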
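Adhesion/invasion was scored as fixed GFP-labeled SKOV3ip1 cell counts (488/509 nm), normalized to DMSO and tomatine controls. Cancer cells in serum-free medium, with four compound doses (0.36-46 umol/L), sat 2 hr at RT then 16 hr at 37 C on a 48 hr fibroblast/mesothelial/ECM culture.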
HTT prom inh: HTT promoter inhibition | HEK293 HTT promoter firefly luciferase reporter, 24 h | Potency, µM (doses to about 57.5 µM), for inactives: at the top dose activity change, negative = inhibition, most hits filed as inhibitors | 48,000 compounds, 0.93% hits | AID 1508623; note: potency is the fitted concentration of half-maximal effect; nearly all actives have a fitted effect of over 50% in size
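Quantitative HTS used concentration series of up to 57.5 uM final on HEK293 luciferase reporter cells, 24 h at 37 degrees C. Readout was Dual-Glo firefly luminescence.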
HTT-AS act: activators of huntingtin-antisense promoter activity; 48,000 compounds, 0.24% hits; HEK293 HTT-AS promoter firefly luciferase reporter, 24 h; response scale: percent change from vehicle, -100% = no light; AID 1508624; Potency, µM (highest dose often 57.5 µM), for inactives: at the highest dose activity change, positive = activation, most hits filed as activators; note: potency is the fitted concentration of half-maximal effect; nearly all actives have a fitted effect of over 55% in size
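Quantitative HTS used concentration series of up to 57.5 uM final on HEK293 luciferase reporter cells, 24 h at 37 degrees C. Readout was Dual-Glo firefly luminescence.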
S16 F2sN tox: S16 Schwann cell cytotoxicity. S16 Pmp22-F2sN Schwann cells viability, CellTiter-Glo, 24 h. Potency, µM (titrated, usually from 57.5 µM), inactives show at the top dose activity change, negative = cytotoxicity, hits mostly cytotoxic. 43,000 compounds, 0.48% hits. AID 1508642; note: potency is the fitted concentration of half-maximal effect; % is set by controls: 0 for no effect and ±100 for the full control effect; nearly all actives have a fitted effect of over 65% in size
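Used to flag compounds lowering reporter output through toxicity, this quantitative HTS measures ATP-based CellTiter-Glo luminescence in S16 Pmp22-F2sN Schwann cells after 24 h compound exposure at 37C.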
mTORC1 inh: reduces mTORC1 signaling in Tsc2 and p53 null MEF cells; Tsc2-/- p53-/- MEF, phospho-rpS6 immunofluorescence/PI, 24 h; Potency, µM (series often up to 38.3 µM), for inactives: at the highest dose activity change, negative = inhibition, most hits filed as inhibitors; 44,000 compounds, 0.78% hits; AID 493208;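 note: potency is the fitted concentration of half-maximal effect; plate controls were DMSO for no effect and rapamycin for full effect; nearly all actives have a fitted effect of over 50% in size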
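Cell-based qHTS: Tsc2-/- p53-/- MEF, 24 h cpd, 37 °C; fix/perm, anti-phospho-S6 Alexa-488 + PI; Acumen 488 nm scan; pS6/PI ratio, % positive cells; rapamycin 7.5 nM = inhibition ref; PI count = viability.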
NLuc sat counter: inhibits NanoLuc at saturating substrate, PMP22 counter-screen; 690 compounds, 4% hits; Secreted NLuc enzyme (filtered S16 cell medium), Nano-Glo luminescence; AID 1508638; Potency, µM (top dose mostly 57.5 µM), inactives show top-dose activity change, negative = inhibition, hits mostly inhibitors; shares compounds with PMP22 txn prim; note: potency is the fitted concentration of half-maximal effect; % is set by controls: 0 for no effect and ±100 for the full control effect
NLuc Km ctr: counter-screen for PMP22 expression modulators: NanoLuc inhibition at Km | shares compounds with PMP22 txn prim | secreted NLuc enzyme, coelenterazine luminescence, Km conditions | Potency, µM (top dose mostly 57.5 µM), for inactives: at the top dose activity change, negative = inhibition, actives largely listed as inhibitors | 690 compounds, 5% hits | AID 1508639; note: potency is the fitted concentration of half-maximal effect; % is set by controls: 0 for no effect and ±100 for the full control effect
FLuc counter: firefly luciferase enzyme inhibition artifact for PMP22 screen. shares compounds with PMP22 txn prim. 690 tested, under 10 active. AID 1508640. Potency, µM (highest dose often 57.5 µM), inactives show at the top dose activity, negative = inhibition, hits mostly inhibitors. purified P. pyralis FLuc, luminescence, 10 min; note: % of control where 0% means no effect
Target sequence (P08659 whole entry, looked up): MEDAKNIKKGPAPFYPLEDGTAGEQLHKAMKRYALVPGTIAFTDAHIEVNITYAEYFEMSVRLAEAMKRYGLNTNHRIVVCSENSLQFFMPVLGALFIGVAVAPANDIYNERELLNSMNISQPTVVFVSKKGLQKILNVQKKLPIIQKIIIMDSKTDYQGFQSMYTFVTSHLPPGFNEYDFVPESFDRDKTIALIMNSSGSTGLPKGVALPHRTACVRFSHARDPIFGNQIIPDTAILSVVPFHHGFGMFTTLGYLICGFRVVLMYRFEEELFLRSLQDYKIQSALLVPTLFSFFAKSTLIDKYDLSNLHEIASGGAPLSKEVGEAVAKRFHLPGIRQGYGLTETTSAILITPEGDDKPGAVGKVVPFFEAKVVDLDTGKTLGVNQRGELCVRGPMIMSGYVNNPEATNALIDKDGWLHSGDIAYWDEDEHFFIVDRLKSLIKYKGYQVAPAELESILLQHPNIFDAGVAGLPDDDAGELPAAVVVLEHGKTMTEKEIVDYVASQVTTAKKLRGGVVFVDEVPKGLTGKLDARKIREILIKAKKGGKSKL
S16 F2sN tox cnf: S16 Schwann cell cytotoxicity, confirmatory | shares compounds with PMP22 txn prim | S16 Schwann cells viability, CellTiter-Glo ATP luminescence, 24 h | Potency, µM (top dose mostly 57.5 µM), for the others: at the highest dose activity change, negative = viability loss, usual class: cytotoxic | 690 compounds, 7% hits; note: potency is the fitted concentration of half-maximal effect; % is set by controls: 0 for no effect and ±100 for the full control effect
PMP22 txn cnf: PMP22 transcription modulation, confirmatory; 690 compounds, 22% hits; Potency, µM (top dose mostly 57.5 µM), without a hit: at the highest dose activity change, negative = inhibition, most hits filed as inhibitors; S16 Schwann cells Pmp22-F2sN, dual luciferase, 24 h; shares compounds with PMP22 txn prim; AID 1508646; active = clear falling dose curves in both reporters; inconclusive = both reporters move, but less clearly or upward; inactive = either reporter flat; the % is the FLuc reporter signal; note: potency is the fitted concentration of half-maximal effect
PMP22 HiBiT cnf: confirmation of modulators of rat PMP22 protein expression | shares compounds with PMP22 txn prim | S16 Schwann cells Pmp22-HiBiT, luminescence, 48 h | Potency, µM (top dose mostly 27.9 µM), without a hit: at the highest dose activity change, negative = inhibition, usual class: inhibitors | 95 tested, under 10 active | AID 1508647
Target sequence (P25094 whole entry, looked up): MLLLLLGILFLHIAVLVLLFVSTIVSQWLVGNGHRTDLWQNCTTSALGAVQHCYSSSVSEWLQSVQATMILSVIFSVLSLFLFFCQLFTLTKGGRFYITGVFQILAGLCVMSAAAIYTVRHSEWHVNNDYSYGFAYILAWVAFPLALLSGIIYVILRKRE
The depositor's hits bear a star; i = inactive; ? = inconclusive; / = no result shown. Unless noted, calls come from the whole dose curve; as a rule, active = well fitted curve in the direction sought with a large enough effect; inconclusive = small, poorly fitted or top-dose-only effect, or another doubt; inactive = no such curve, though single readings can be large; an effect the other way counts as inactive or inconclusive.

SMILES | PMP22 txn prim | SKOV3 invasion | HTT prom inh | HTT-AS act | S16 F2sN tox | mTORC1 inh | NLuc sat counter | NLuc Km ctr | FLuc counter | S16 F2sN tox cnf | PMP22 txn cnf | others
NC(=O)c1ncn([C@@H]2O[C@H](CO)[C@@H](O)[C@@H]2O)c1N | / | -15% | 13% | 1% | / | / | / | / | / | / | /
CCc1ccccc1NC(=O)Cn1c(=O)n(Cc2ccc3c(c2)OCO3)c(=O)c2ccc(C(=O)NC3CCCCC3)cc21 | 12µM* | -11% | -12% | -11% | 12% | 0% | 1% | 5% | 4% | -29% | 11µM*
Cc1cc(CS(=O)(=O)c2ccccc2)cc(OCc2ccc(CN3CCC[C@H]3CO)cc2)c1 | / | 29% | 3% | -2% | / | / | / | / | / | / | /
COc1cc(NS(=O)(=O)c2ccc3[nH]c4c(c3c2)CCCCCC4)cc(OC)c1 | ? | 1% | ? | -28% | -17% | ? | / | / | / | / | /
CC(C)(C)OC(=O)CN(Cc1ccc(Cl)cc1)Cc1ccc([N+](=O)[O-])s1 | / | 3% | -6% | -14% | / | / | / | / | / | / | /
Cc1oc2ncn(CC(C)C)c(=O)c2c1C(=O)NCCc1ccc(Cl)cc1 | ? | 8% | ? | -15% | -9% | 1% | / | / | / | / | /
Cn1cc(C=CC(=O)c2cccc(F)c2)cc1C=CC(=O)NO | / | -1% | 33% | 17% | / | / | / | / | / | / | /
CCOc1ccccc1NC(=O)CSc1nc2c(oc3ccccc32)c(=O)n1Cc1ccco1 | 11µM* | 8% | -15% | -22% | ? | -4% | -16% | 2% | -7% | 2% | -33%
Clc1cccc(-c2nnnn2Cc2cccnc2)c1Cl | / | -20% | -6% | -10% | / | / | / | / | / | / | /
CCc1ccc(NS(=O)(=O)c2cc(-c3cnc(C4CC4)o3)ccc2C)cc1 | -51% | i | ? | -36% | ? | -28% | / | / | / | / | /
Cc1onc(-c2c(Cl)cccc2Cl)c1C(=O)Cl | / | / | 9% | -5% | / | / | / | / | / | / | /
Cc1ccc(C)c(CN2C(=O)c3ccccc3S(=O)c3ccc(C(=O)N(C)Cc4ccccc4)cc32)c1 (configuration not stated) | ? | i | ? | -36% | 4% | -13% | / | / | / | / | /
COC(=O)c1c(-c2ccc(Cl)cc2)noc1N1CCN(c2cccc(C(F)(F)F)c2)CC1 | 5.4µM* | ? | -27% | ? | ? | ? | -1% | -3% | 1% | ? | 16µM* | PMP22 HiBiT cnf=84%
CCOc1ccc(-c2cc(CCCC(=O)NCCc3ccc(Cl)cc3)no2)cc1 | -14% | 4% | 1.8µM* | -73% | 8% | 0% | / | / | / | / | /
COc1ccc(CN2CCN(c3ncnc4sc5c(c34)CCCC5)CC2)cc1F | 5.3µM* | 3% | ? | -49% | ? | -6% | -20% | -2% | -13% | -23% | ?
Cc1nc2cc(-c3cccc(F)c3)nn2c(C)c1CCC(=O)NC(C)c1ccccc1 (configuration not stated) | ? | i | ? | -65% | ? | -5% | / | / | / | / | /
CCCCn1c(=O)c2oc3ccccc3c2n(CC(=O)Nc2cccc(Cl)c2)c1=O | -20% | i | -2% | -13% | 8% | 5% | / | / | / | / | /
Cc1cc(SCc2sc(-c3ccc(C(F)(F)F)cc3)nc2C)ccc1OCC(=O)O | / | 21% | 14% | 21% | / | / | / | / | / | / | /
CON(C)C(=O)N1N=C(c2cc(F)ccc2F)S[C@]1(CCCN)c1ccccc1 | / | 3% | -22% | -30% | / | / | / | / | / | / | /
COc1ccc(NC(=O)c2ccc3c(=O)n4nc(Nc5ccccc5C)sc4nc3c2)cc1Cl | 11µM* | -7% | -7% | -11% | -5% | 1% | -10% | ? | -2% | 24µM* | 15µM*
Cc1ccc(NC(=O)c2ccc3c(=O)n4nc(Nc5ccccc5C)sc4nc3c2)cc1C | 9.5µM* | -4% | -2% | -5% | 11% | -1% | -10% | ? | -4% | 27µM* | 13µM*
Cc1oc(-c2ccccc2F)nc1CS(=O)(=O)CC(=O)N1CCN(c2cccc(C(F)(F)F)c2)CC1 | -31% | -2% | ? | -55% | 12% | -1% | / | / | / | / | /
COc1cccc2cc(C(=O)Nc3ccc(CC(=O)O)cc3)c(=O)oc12 | -17% | -2% | 0.28µM* | -90% | 4% | -5% | / | / | / | / | /
COc1ccc(CCNc2ncnc3onc(C)c23)c(OC)c1 | 4µM* | 4% | 1.3µM* | -84% | ? | 1% | -18% | 4% | -17% | ? | 4µM*
